Compound activity (PubChem)
D1 mod – D1 CRE-luciferase signal change, two-sided – cell-based, HEK293 D1, dopamine EC30, D1 allosteric modulator project, primary screen; dopamine EC30 potentiation; actives deviate in either direction; B-score at 10 µM; D(1A) dopamine receptor (Homo sapiens), P21728; 58,000 tested, 5.9% active;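 active = luminescence count or its row- and column-corrected plate score outside the 99.7% band of the plate's sample wells, on either side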
DAT uptake mod – changed hDAT dopamine uptake under cocaine IC80, either direction, primary screen, cocaine antagonist project, cell-based, LLC-PK1 hDAT, [14C]-dopamine uptake, MLSMR. Sodium-dependent dopamine transporter (Homo sapiens), Q01959. LLC-PK1 hDAT cells, [14C]-dopamine uptake with cocaine IC80; actives deviate in either direction. B-score at 10 µM. 110,000 tested, 1.3% active. AID 449768, 2010;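 active = Z score or B-score, a plate-position-corrected score, falls beyond the plate's 99.7% confidence bounds, in either direction; inactive = both scores lie inside the 99.7% bounds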
FXIIa mix inh – human factor XIIa inhibitors, primary screen, biochemical, pooled compound mixtures, fluorogenic substrate | Coagulation factor XII (Homo sapiens), P00748 | purified FXIIa | inhibition, % at 5 µM | 62,000 tested, 0.2% active | AID 684, 2007
FXIa mix inh – FXIa protease inhibitors in compound pools, primary screen, biochemical, 10-compound mixtures; inhibition, % at 5 µM; purified FXIa, fluorogenic substrate, pooled mixtures; 62,000 tested, 0.19% active; Coagulation factor XI (Homo sapiens), P03951;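 note: each value is inhibition by a whole ten-compound pool holding the compound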
M1 agonist – M1 muscarinic receptor agonists, primary screen, CHO-M1 cells, Fluo-4 calcium, agonist mode; Muscarinic acetylcholine receptor M1; Fluo-4 calcium fluorescence; stronger effect = higher value; B-score at 10 µM; 64,000 tested, 3% active;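 active = fluorescence rise, raw or as B-score row- and column-corrected plate score, outside the 99.7% band of its plate's samples, either direction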
M1 antagonist – antagonists of rat M1 muscarinic receptor | Muscarinic acetylcholine receptor M1 (Rattus norvegicus), P08482 | CHO-M1 cells, Fluo-4 calcium, ACh EC80 antagonist mode; stronger effect = lower value | B-score at 10 µM | 64,000 tested, 3.4% active;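 active = calcium fluorescence response, raw or row-and-column corrected B-score, differing from the plate sample mean either way at a set confidence level, mostly lower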
Target sequence (P08482 whole entry, looked up): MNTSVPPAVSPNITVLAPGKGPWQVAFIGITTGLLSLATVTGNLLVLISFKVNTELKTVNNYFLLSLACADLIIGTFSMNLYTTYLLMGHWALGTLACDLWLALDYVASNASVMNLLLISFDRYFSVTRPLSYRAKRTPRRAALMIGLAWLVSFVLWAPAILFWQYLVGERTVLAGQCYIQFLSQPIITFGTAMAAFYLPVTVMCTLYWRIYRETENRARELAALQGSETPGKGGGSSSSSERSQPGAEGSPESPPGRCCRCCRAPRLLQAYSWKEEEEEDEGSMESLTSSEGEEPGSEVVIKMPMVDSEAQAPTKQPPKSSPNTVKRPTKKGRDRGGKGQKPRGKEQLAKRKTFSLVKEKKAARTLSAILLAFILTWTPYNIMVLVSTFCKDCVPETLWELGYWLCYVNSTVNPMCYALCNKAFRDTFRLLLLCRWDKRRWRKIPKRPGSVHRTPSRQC
M1 antag confirm – rat M1 muscarinic receptor antagonists, confirmation, CHO cells, Fluo-4 calcium, duplicate; shares compounds with M1 antagonist; ACh EC80 antagonism; stronger effect = lower value; calcium response (max-min fluorescence) at 10 µM; 1,700 tested, 43% active; AID 677, 2007;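 active = calcium response below the same-plate mean of wells given acetylcholine alone at its 80%-effect dose, minus 3 SD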
mGluR4 antag – human mGluR4 response to M1 antagonist hits, M1 allosteric modulator project, cell-based, antagonist mode, secondary assay 1 | shares compounds with M1 antagonist | 1,700 tested, 0.9% active | CHO-mGluR4 calcium flux, Fluo-4 fluorescence, glutamate EC80; stronger effect = lower value | AID 678, 2007 | fluorescence response (max-min) at 10 µM;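 active = fluorescence response below the plate's average for near-maximal glutamate wells, less 3 SD of those wells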;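 note: raw unnormalized fluorescence span taken in the window right after glutamate addition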
Each line names hits and unclear results; the compound was inactive in the other large screens (follow-up assays come after a bar, where shown). Hits are enriched below; roughly 7.4% of the tested compounds scored in any of these assays. Cut-off read from the data, not from the text of the source, unless noted: active = inhibition above about 20% (passing the limit was not always enough); inactive = the rest.

Cc1c(C(=O)NCc2cccs2)oc2ccc(S(=O)(=O)N3CCOCC3)cc12	none (no result: D1 mod)
CCOC(=O)c1[nH]c2ccc(OC)cc2c1NC(=O)CCN1CCC(C)CC1	M1 antagonist -1.5 | M1 antag confirm 426 | mGluR4 antag inactive
COc1ccc(C2C(C(=O)N3CCOCC3)c3ccccc3C(=O)N2c2ccc(OC)cc2)cc1 (configuration not stated)	M1 antagonist -13 | M1 antag confirm inactive | mGluR4 antag inactive
O=C(Nc1ccc(Cl)c(Cl)c1)N1CCC(N2CCCCC2)CC1	M1 antagonist -2.5 | M1 antag confirm inactive | mGluR4 antag inactive
CC(=O)c1ccc(NC2c3ncccc3C(=O)N2Cc2ccc(F)cc2)cc1 (configuration not stated)	none
Cc1c(NC2=NC3(CCCCC3)Cc3ccccc32)c(=O)n(-c2ccccc2)n1C	M1 antagonist -2.7 | M1 antag confirm 62 | mGluR4 antag inactive
Cc1ccc(-n2c(C)cc(/C=c3/sc4nc5ccccc5n4c3=O)c2C)cc1	none (no result: D1 mod, FXIIa mix inh, FXIa mix inh, M1 agonist, M1 antagonist)
Cc1sc2nc3ccc(N4CCCCC4)nn3c(=O)c2c1C	M1 antagonist -2.3 | M1 antag confirm inactive | mGluR4 antag inactive
CN1C(=O)C(O)(C2COC(C)(C)CC2=O)c2ccccc21 (configuration not stated)	M1 antagonist -3.8 | M1 antag confirm 472 | mGluR4 antag inactive
O=C1CN(C(=O)c2ccco2)C(c2ccc(F)cc2)c2cc(Cl)ccc2N1 (configuration not stated)	none (no result: FXIIa mix inh, FXIa mix inh)
CCSc1nc2c(c(=O)n(C)c(=O)n2C)n1Cc1ccc(Cl)cc1	M1 antagonist -3.7 | M1 antag confirm inactive | mGluR4 antag inactive
CCCC1COC(Cn2cncn2)(c2ccc(C)cc2)O1 (configuration not stated)	M1 antagonist -13 | M1 antag confirm inactive | mGluR4 antag inactive
O=C(NCCN1CCN(C(=O)c2cc3ccccc3oc2=O)CC1)c1cc2ccccc2oc1=O	none
CN(C)CCNC(=O)CCCNC(=O)Cn1cnc2sc3c(c2c1=O)CCCC3	none (no result: D1 mod, FXIIa mix inh, FXIa mix inh, M1 agonist, M1 antagonist)
CCOC(=O)C1=C(CN2c3ccccc3CC2C)NC(=O)NC1c1ccccc1 (configuration not stated)	none (no result: D1 mod, FXIIa mix inh, FXIa mix inh, M1 agonist, M1 antagonist)
N=c1n(Cc2ccccc2)c2ccccc2n1CC(O)c1ccccc1 (configuration not stated)	none
CC1=C(C#N)C(=O)NC(C)(C)C1	none
O=C(NC1CCCCC1)C(c1ccccc1)N1CCCC1 (configuration not stated)	M1 antagonist -13 | M1 antag confirm 121 | mGluR4 antag inactive
CCOC(=O)c1ccc(N2C(=O)CC(N3CCN(C/C=C/c4ccccc4)CC3)C2=O)cc1 (configuration not stated)	M1 antagonist -3.8 | M1 antag confirm 494 | mGluR4 antag inactive
CCCn1cnc2cc(NCc3cccc(OC)c3)ccc21	M1 antagonist -2.4 | M1 antag confirm 397 | mGluR4 antag inactive
Cc1ccc(C)c(OCCCN2CCCC2)c1	M1 antagonist -3 | M1 antag confirm 511 | mGluR4 antag inactive
O=C(N/N=C/c1c[nH]c2ccccc12)c1ccn(Cc2ccc(Cl)cc2)n1	none (no result: D1 mod, FXIIa mix inh, FXIa mix inh, M1 agonist, M1 antagonist)
CCN1CCN(C(=O)c2oc(=O)c3ccccc3c2-c2ccc(C)cc2)CC1	M1 antagonist -1.8 | M1 antag confirm 320 | mGluR4 antag inactive
CN1CCN(CCCNC(=O)c2ccc3c(c2)N(Cc2ccccc2)CCS3)CC1	none
COc1ccc(C2C(C(=O)N3CCN(c4ccccc4)CC3)c3ccccc3C(=O)N2C)cc1OC (configuration not stated)	M1 antagonist -4.4 (no result: DAT uptake mod) | M1 antag confirm inactive | mGluR4 antag inactive
CCOC(=O)C1=C(c2ccccc2)NC(=O)NC1c1ccc(OCC#N)c(OC)c1 (configuration not stated)	none
Cc1ccc(C(C(=O)NC2CCCCC2)N2CCCC2)cc1 (configuration not stated)	M1 antagonist -3.8 | M1 antag confirm 461 | mGluR4 antag inactive
O=C(NC1CC2CCCC(C1)N2S(=O)(=O)c1ccccc1)c1ccccc1 (configuration not stated)	none (no result: D1 mod)
Cc1ccccc1NC(=O)Cc1cn(C)c2ccccc12	none (no result: D1 mod, FXIIa mix inh, FXIa mix inh, M1 agonist, M1 antagonist)
COc1ccccc1Nc1nc2ccccc2n1C	M1 antagonist -4.4 | M1 antag confirm inactive | mGluR4 antag inactive
CN(c1ccc(C(=O)NCCSC(C)(C)C)cc1)S(C)(=O)=O	none
c1ccc2c(c1)nc1sccn12	M1 antagonist -2.5 | M1 antag confirm inactive | mGluR4 antag inactive
Cc1ccc(Cn2c(C(=O)NCCCN3CCOCC3)cc3sccc32)cc1	M1 antagonist -3.2 | M1 antag confirm 510 | mGluR4 antag inactive
CC(C)N1C(=O)C2ON(c3ccccc3)C(c3cccs3)C2C1=O (configuration not stated)	M1 antagonist -3.8 | M1 antag confirm inactive | mGluR4 antag inactive
COC(=O)C(C)Oc1ccc2c3c(c(=O)oc2c1)CCCCC3 (configuration not stated)	none
NC1=NC(c2ccc(F)cc2)n2c(nc3ccccc32)N1 (configuration not stated)	none
O=C(Nc1ccc2snnc2c1)N1CCOCC1	M1 antagonist -2.4 (no result: D1 mod) | M1 antag confirm inactive | mGluR4 antag inactive
Cc1csc2nc(CCNS(=O)(=O)c3ccc4c(c3)OCCO4)cn12	M1 antagonist -2.6 | M1 antag confirm inactive | mGluR4 antag inactive
CC(=O)c1ccccc1Oc1nc(CN2CCOCC2)nc2scc(-c3cccs3)c12	M1 antagonist -2.3 | M1 antag confirm 478 | mGluR4 antag inactive
CN(C)c1ccc(NC(=O)CN2CCN(CC(=O)Nc3ccc(F)cc3)CC2)cc1	M1 antagonist -4.6 | M1 antag confirm inactive | mGluR4 antag inactive
O=C(CSc1nnc(CNC(=O)c2ccccc2F)o1)c1ccccc1	M1 antagonist -3.2 | M1 antag confirm inactive | mGluR4 antag inactive
CCOc1ccccc1NC(=O)c1cc(CC(C)C)oc1C	M1 antagonist -2.4 | M1 antag confirm inactive | mGluR4 antag inactive
CN1C(=O)N(C)C2C1NC(=O)N2C (configuration not stated)	M1 antagonist -9.2 | M1 antag confirm inactive | mGluR4 antag inactive
c1ccc2sc(NC3=NCN(C4CCCCCC4)CN3)nc2c1	none (no result: D1 mod, FXIIa mix inh, FXIa mix inh, M1 agonist, M1 antagonist)
Cc1ccccc1N=C1Nc2ccccc2CS1	none
